19 molecules from PubChem BioAssay (NCATS) can be followed below.

Molecules are shown by their SMILES. Results filed as inconclusive are left out. Values without a mark were called inactive. Calls of active or inactive are those of the source. Calls follow the shape of the dose curve; as a rule, active = well fitted curve in the direction sought with a large enough effect; inconclusive = small, poorly fitted or top-dose-only effect, or another doubt; inactive = no such curve, though single readings can be large; an effect the other way counts as inactive or inconclusive.

Assay [1] is described as follows: qHTS of pediatric cancer cell lines to identify multiple opportunities for drug repurposing: Primary screen for NB1643 cells (AID 1347099). Also: nearly all actives have a fitted effect of over 50% in size. The method in brief:
(§1)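 Readout: CellTiter-Glo luminescence, 48 h treatment. Controls DMSO (neutral) and bortezomib 2.3 µM final (positive). Potency and efficacy taken from primary-screen concentration-response curves.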

The nature of assay [2]: qHTS of pediatric cancer cell lines to identify multiple opportunities for drug repurposing: Primary screen for LAN-5 cells (AID 1347100). An outline of the steps: (§2)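 Cells (500-1,000/well) rested 5 h, then received compounds for 48 h; metabolically active cells were measured by CellTiter-Glo luminescence. Final concentrations spanned up to 46 µM (MIPE, 11-point) or 0.59 nM-46 µM (NPC, 8-point) in primary screens, 11-point in follow-ups.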

Assay [3] can be described thus: qHTS of pediatric cancer cell lines to identify multiple opportunities for drug repurposing: Primary screen for BT-12 cells (AID 1347101). Also: nearly all actives have a fitted effect of over 25% in size. The method in brief:
as §2

Assay [4] can be described thus: qHTS of pediatric cancer cell lines to identify multiple opportunities for drug repurposing: Primary screen for Rh18 cells (AID 1347102). Also: nearly all actives have a fitted effect of over 65% in size. An outline of the steps:
as §2

Assay [5] can be described thus: qHTS of pediatric cancer cell lines to identify multiple opportunities for drug repurposing: Primary screen for OHS-50 cells (AID 1347103). Also: nearly all actives have a fitted effect of over 40% in size. The method in brief: as §2
Assay [6] is described as follows: qHTS of pediatric cancer cell lines to identify multiple opportunities for drug repurposing: Primary screen for control Hh wild type fibroblast cells (AID 1347106). Also: nearly all actives have a fitted effect of over 55% in size. An outline of the steps:
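Viability after 48 h compound treatment at 37C, 500-1,000 cells/well, read as ATP luminescence with CellTiter-Glo. Primary screens used 11-point (MIPE, 0.78 nM-46 µM) or 8-point (NPC, 0.59 nM-46 µM) final concentrations; follow-up screens used 11-point dilutions.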

A short description of assay [7]: qHTS of pediatric cancer cell lines to identify multiple opportunities for drug repurposing: Primary screen for MG 63 (6-TG R) cells (AID 1347105). Also: nearly all actives have a fitted effect of over 50% in size. The method in brief:
as §1

A short description of assay [8]: qHTS of pediatric cancer cell lines to identify multiple opportunities for drug repurposing: Primary screen for Rh30 cells (AID 1347107). Also: nearly all actives have a fitted effect of over 75% in size. An outline of the steps: as §2
Assay [9] is described as follows: qHTS of pediatric cancer cell lines to identify multiple opportunities for drug repurposing: Primary screen for Rh41 cells (AID 1347108). Also: nearly all actives have a fitted effect of over 70% in size. An outline of the steps: as §1
Assay [10] can be described thus: qHTS of pediatric cancer cell lines to identify multiple opportunities for drug repurposing: Primary screen for RD cells (AID 1347104). Also: nearly all actives have a fitted effect of over 55% in size. An outline of the steps:
as §1
Potency is read from the fitted curve at half-maximal effect.

With `C[C@H]1O[C@@H](n2cc(F)c(=O)[nH]c2=O)[C@H](O)[C@H]1O`, the values for the Potency in assay [1], in assay [2] and in assay [3] were 18.7 µM (active), 13.2 µM (active) and 27.3 µM (active), respectively. Also, the Potency result in assay [4], in [5] and in [6] was “inactive” each time.
Consider `CS(=O)(=O)c1ccc(C2=C(c3ccccc3)C(=O)OC2)cc1`, for which the Potency result in [1], in [2], in [3], in assay [4], in assay [5] and in assay [7] was “inactive” throughout. Further, the Potency entry in assay [6], in assay [8] and in [9] was “inactive” each time.
`Fc1ccc(CNc2ncnc3ccc(F)cc23)cc1`: the Potency result in assay [1], in [2], in assay [4], in assay [7] and in assay [6] was “inactive” each time. Also, the results for the Potency in [3] and in [5] were 4.32 µM (active) and 6.85 µM (active), respectively.
Take `Cc1cnc(Nc2cccc(CN3CCOCC3)c2)nc1Nc1cccc(S(=O)(=O)NC(C)(C)C)c1`: the Potency in assay [1] is 8.33 µM (active); in assay [2], 1.48 µM (active); in assay [3], 13.7 µM (active); in assay [4], 8.33 µM (active); in assay [5], 3.43 µM (active); in [10], 13.2 µM (active). The figures for the Potency in assay [7], in assay [8] and in [9] were 7.43 µM (active), 8.33 µM (active) and 6.62 µM (active), respectively.
In the case of `Cc1nc(C(=O)NCC(=O)O)c(O)c2ccc(Oc3ccccc3)cc12`, the Potency result in [1], in assay [2], in assay [3], in [4], in assay [10] and in [7] was “inactive” in each case. Also, the Potency result in assay [8] and in assay [9] was “inactive” in each case.
`CC(C)CN(C[C@H](O)[C@H](Cc1ccccc1)NC(=O)O[C@H]1CCOC1)S(=O)(=O)c1ccc(N)cc1`: the Potency entry in assay [1] and in assay [2] was “inactive” each time.
`O=C1C(CCC(O)c2ccc(F)cc2)C(c2ccc(O)cc2)N1c1ccc(F)cc1` (stereo unspecified): the Potency result in assay [1], in assay [2], in assay [3], in assay [4], in [10] and in assay [7] was “inactive” throughout. Moreover, the Potency entry in assay [6] and in assay [9] was “inactive” each time.
With `CCOC(=O)N1CCN([N+]([O-])=NOc2cc(ON=[N+]([O-])N3CCN(C(=O)OCC)CC3)c([N+](=O)[O-])cc2[N+](=O)[O-])CC1`, the Potency entry in [1], in assay [2], in assay [3], in [4], in assay [5] and in assay [7] was “inactive” throughout. Further, the Potency entry in assay [6] and in assay [9] was “inactive” each time.
Turning to `CC=C1C2C=C(C)CC1(N)c1ccc(=O)[nH]c1C2` (stereo unspecified), the Potency result in [1], in [2], in [3], in [4], in assay [5] and in assay [10] was “inactive” each time. The Potency entry in assay [7], in [6], in assay [8] and in [9] was “inactive” throughout.
In the case of `CC(C)(OCc1nn(Cc2ccccc2)c2ccccc12)C(=O)O`, the Potency entry in [1], in assay [2], in assay [3], in [4], in [10] and in [7] was “inactive” each time. The Potency result in [6], in assay [8] and in assay [9] was “inactive” throughout.
For the molecule `CC(C)C[C@@H](C(=O)N[C@H](C(=O)OC1CCCC1)c1ccccc1)[C@H](O)C(=O)NO`, the Potency was 18.7 µM (active) in [1] and 16.6 µM (active) in [2].
For the molecule `CNC(=O)c1cc(Oc2ccc(NC(=O)Nc3ccc(Cl)c(C(F)(F)F)c3)c(F)c2)ccn1`, the Potency in [1] was 13.2 µM (active); in [2] it was 20.9 µM (active); in assay [3], 12.2 µM (active); in assay [4], 23.5 µM (active); in [5], 10.9 µM (active); in assay [10] it was 16.6 µM (active). In addition, the Potency in assay [7] is 23.5 µM (active).
For `Nc1[nH]nc2nnc(-c3c(-c4ccccc4)nn4ccccc34)cc12`, the Potency in assay [1] was 1.87 µM (active); in assay [2], 6.62 µM (active); in assay [3], 6.85 µM (active); in [4], 2.64 µM (active); in [5], 1.93 µM (active); in [9] it was 5.9 µM (active).
Take `O=C(O)C1=CO[C@@H](O[C@@H]2O[C@H](CO)[C@H](O)[C@H](O)[C@H]2O)[C@@H]2C(CO)=CC[C@H]12`: the Potency result in assay [1], in assay [2], in assay [3], in [4], in assay [5] and in assay [10] was “inactive” throughout. Moreover, the Potency result in assay [7], in assay [6] and in [9] was “inactive” in each case.
Consider `CCNC(=O)[C@H]1O[C@@H](n2cnc3c(N)nc(NCCc4ccc(CCC(=O)O)cc4)nc32)[C@H](O)[C@H]1O`, for which the Potency result in [1], in assay [2], in [3], in assay [4], in [10] and in assay [7] was “inactive” in each case. Besides, the Potency result in [6], in [8] and in assay [9] was “inactive” throughout.
As to `Cc1ccc(S(=O)(=O)OCC(=O)Nc2ccc(C(=O)O)c(O)c2)cc1`, the values for the Potency in [1] and in assay [2] were 18.7 µM (active) and 2.35 µM (active), respectively. Besides, the Potency result in assay [3], in [4], in [7] and in assay [6] was “inactive” throughout.
As for `C[C@@H]1C[C@H]2[C@@H]3CCC4=CC(=O)C=C[C@]4(C)[C@@]3(F)[C@@H](O)C[C@]2(C)[C@@]1(O)C(=O)CO`, the Potency result in assay [1], in assay [2], in assay [3], in [4], in [5] and in assay [10] was “inactive” each time. The Potency result in assay [6], in assay [8] and in [9] was “inactive” throughout.
Consider `CN(C)CCN(C)C(=O)c1ccc(NC(=O)Nc2ccc(-c3nc(N4CCOCC4)c4ccn(CC(F)(F)F)c4n3)cc2)cc1`, for which the Potency was 0.418 µM (active) in assay [1]; 2.64 µM (active) in assay [2]; 3.06 µM (active) in assay [3]; 0.187 µM (active) in [4]; 0.0432 µM (active) in [5]; 0.372 µM (active) in assay [10]. Besides, the Potency is 0.187 µM (active) in assay [7], 0.0526 µM (active) in assay [6] and 0.166 µM (active) in [9].
`CCN1CCC(n2cc(CNc3cc(Cl)c4ncc(C#N)c(Nc5ccc(F)c(Cl)c5)c4c3)nn2)CC1`: the Potency is 18.7 µM (active) in [1]; 14.8 µM (active) in [2]; 20.9 µM (active) in assay [4]; 17.2 µM (active) in assay [5]; 18.7 µM (active) in assay [10]; 23.5 µM (active) in assay [8]. In addition, in assay [9], the Potency is 14.8 µM (active). The Potency result in [6] was “inactive”.
